# Assay outcomes: PubChem BioAssay, Corson Lab, School of Medicine, Indiana University
# Shown is part of a subset that was picked to be rich in hits.
# FECH block: inhibitors of human ferrochelatase, primary screen, biochemical, purified FECH, Ni-mesoporphyrin absorbance | Ferrochelatase, mitochondrial (Homo sapiens), P22830 | Ni-mesoporphyrin absorbance 550 nm | calls only at 10 µM (by protocol) | 20,000 compounds, 3.3% hits | AID 1671448, 2021;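 active = enzyme reaction rate more than 3 SD below the solvent-only control wells on the same plate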;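 also: lower slope than DMSO wells means FECH inhibition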
# Target sequence (P22830 whole entry, looked up): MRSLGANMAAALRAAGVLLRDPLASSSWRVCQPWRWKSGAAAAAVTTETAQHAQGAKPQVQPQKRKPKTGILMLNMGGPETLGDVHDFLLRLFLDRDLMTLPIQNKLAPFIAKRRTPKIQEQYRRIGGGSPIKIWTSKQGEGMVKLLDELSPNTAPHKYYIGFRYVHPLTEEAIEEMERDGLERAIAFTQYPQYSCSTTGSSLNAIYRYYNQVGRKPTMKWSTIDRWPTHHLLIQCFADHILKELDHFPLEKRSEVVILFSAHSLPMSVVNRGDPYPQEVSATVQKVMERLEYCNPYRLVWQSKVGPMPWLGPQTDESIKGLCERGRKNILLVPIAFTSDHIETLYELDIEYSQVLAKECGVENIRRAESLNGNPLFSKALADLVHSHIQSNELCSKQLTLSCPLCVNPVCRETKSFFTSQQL
# Active calls of the source: *; i = inactive; + = active, no number.
SMILES,FECH block
CN(C)c1nc(Nc2ccc(F)cc2)c2cnn(-c3ccccc3)c2n1,i
CCOc1ccccc1NCc1cc(=O)n2[nH]c(-c3ccc(C(C)(C)C)cc3)nc2n1,i
Cc1ccc(NC(=O)C2CCN(S(=O)(=O)c3cc4c(cc3C)NC(=O)CO4)CC2)nc1,+
COCCNC(=O)NCCc1nc2cccnc2n1C1CCCCC1,i
Cc1cc(C)c(NC(=O)CN2CCN(Cc3ccccc3C)S2(=O)=O)c(C)c1,i
Cc1cnc(-c2n[nH]c(C3CC3)n2)cn1,i
Cn1nc(C(=O)NCc2ccccc2)c2c1CCN(C(=O)c1ccccc1Cl)C2,i
CCc1ccccc1NC(=O)Cn1c(=O)n(CC2CCC(C(=O)NC)CC2)c(=O)c2sccc21 (stereo not drawn),i
CN(CCCc1cnn(C)c1)C(=O)c1cnn2ccn(C)c12,i
CC(C)Cc1ccc(S(=O)(=O)N2CCN(c3cc(-c4ccc(F)cc4)ncn3)CC2)cc1,i
COc1ccc(C(=O)N(Cc2nc3nc(C)cc(C)n3n2)c2cccc(C)c2)cc1,+
CCCc1cc(CNc2nc(CCN)nc3ccccc23)on1,i
C[C@@]1(O)CCN(C(=O)Cc2ccc(O)cc2)C[C@@H]1Cc1ccccc1,i
COc1ccc(N2C(=O)N(Cc3ccc(C(C)(C)C)cc3)c3ccccc3S2(=O)=O)cc1OC,i
Cc1cc(NC(=O)COc2ccc(C(C)C)cc2)n(-c2ncnc3c2cnn3-c2cccc(C)c2C)n1,+
COc1cccc(OCC(=O)Nc2cc(C)nn2-c2ncnc3c2cnn3-c2ccc(C)cc2C)c1,i
Nc1nc(N2CCN(Cc3cccc(Cn4cccn4)c3)CC2)cc(=O)[nH]1,i
Cc1cccc(CN2CCCN(CC(=O)NC(C)CCc3ccccc3)S2(=O)=O)c1 (stereo not drawn),i
COc1ccccc1-c1cn2c(C(=O)NCC3CCOC3)csc2n1 (stereo not drawn),i
CC(=O)Nc1c2n(c3ccc(F)cc13)CC(C)(C(=O)NC1CCC(C)CC1)N(CC1CCCO1)C2=O (stereo not drawn),i
CN(C)CCNC(=O)c1nc[nH]c1C(=O)NCc1ccccn1,i
CCc1ccccc1NCc1cc(=O)n2[nH]c(NCc3ccccc3Cl)nc2n1,+
CCOC(=O)c1ccccc1NC(=O)CN1CCN(Cc2ccc(F)cc2Cl)S1(=O)=O,+
CCc1cc(Sc2ccccc2NC(=O)c2cccc(F)c2)n2ncnc2n1,i
O=C(Nc1ccc2c(c1)OCO2)N1CCC(n2cnc3cccnc32)CC1,i
SMILES,FECH block
O=C1CC(c2ccncc2Cl)c2cnn(Cc3ccco3)c2N1 (stereo not drawn),i
CN(Cc1n[nH]c2c1CCCC2)c1cc(N2CCOCC2)nc(N)n1,i
O=C(CN1CCN(Cc2ccc(F)cc2Cl)S1(=O)=O)NCc1ccccc1Cl,+
CC(Cn1cncn1)C(=O)NCc1cccnc1-n1cnc2ccccc21 (stereo not drawn),i
CN(Cc1cnc(N)nc1)CC1(O)CCCN(CCc2ccccc2)C1=O (stereo not drawn),i
CCOC(=O)CCc1c(C)nc2nc(CNc3cccc(C)c3)[nH]n2c1=O,+
Cc1ccn2c(=O)cc(COc3cccc(NC(=O)COc4ccc(Cl)cc4)c3)nc2c1,i
COc1cccc(Nc2cc(C)nc3nc(-c4cccnc4)nn23)c1,i
